# In the library only some 0.55% were active in any assay of this set; here they are far more common.
# ERG Ets-DNA blk = qHTS for Small Molecule Inhibitors of the ERG Ets/DNA interaction | 370,000 tested, 0.028% active | Potency, µM (top dose mostly 76.9 µM), for inactives: at the top dose FP activity, negative = inhibition, hits mostly inhibitors | Transcriptional regulator ERG (Homo sapiens), P11308 | fluorescence polarization, His-ERG Ets domain / labelled DNA; active = well fitted inhibition curve with a large enough effect in the polarisation, with a control signal flat; inconclusive = small, poorly fitted or top-dose-only effect, or effect the other way, or a change in a side signal; inactive = no such curve, though single readings can be large or run the other way; the % refers to the polarisation;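 also: polarization taken with two DNA probes labelled with fluorescein and Texas red; % of control where 0% means no effect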
#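 His-tagged ERG Ets domain (1 uM in the protein solution; 300mM KCl, 50mM Tris-HCl, 1mM EDTA, 1mM DTT, pH 7.5) received compound, then a probe mix of 5 nM fluorescein-DNA and 100nM Texas-615-DNA. Fluorescence polarization was read for both dyes.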
# GCN5L2 inh = qHTS Assay for Inhibitors of GCN5L2. GCN5L2 HAT assay, ThioGlo1 CoA-SH fluorescence. Potency, µM (doses to about 58.9 µM), for inactives: at the highest dose activity change, negative = inhibition, usual class: inhibitors. 390,000 tested, 0.21% active; also: % is scaled to controls: 0 for no effect and ±100 for the full control effect
# Target sequence (Q92830 whole entry, looked up): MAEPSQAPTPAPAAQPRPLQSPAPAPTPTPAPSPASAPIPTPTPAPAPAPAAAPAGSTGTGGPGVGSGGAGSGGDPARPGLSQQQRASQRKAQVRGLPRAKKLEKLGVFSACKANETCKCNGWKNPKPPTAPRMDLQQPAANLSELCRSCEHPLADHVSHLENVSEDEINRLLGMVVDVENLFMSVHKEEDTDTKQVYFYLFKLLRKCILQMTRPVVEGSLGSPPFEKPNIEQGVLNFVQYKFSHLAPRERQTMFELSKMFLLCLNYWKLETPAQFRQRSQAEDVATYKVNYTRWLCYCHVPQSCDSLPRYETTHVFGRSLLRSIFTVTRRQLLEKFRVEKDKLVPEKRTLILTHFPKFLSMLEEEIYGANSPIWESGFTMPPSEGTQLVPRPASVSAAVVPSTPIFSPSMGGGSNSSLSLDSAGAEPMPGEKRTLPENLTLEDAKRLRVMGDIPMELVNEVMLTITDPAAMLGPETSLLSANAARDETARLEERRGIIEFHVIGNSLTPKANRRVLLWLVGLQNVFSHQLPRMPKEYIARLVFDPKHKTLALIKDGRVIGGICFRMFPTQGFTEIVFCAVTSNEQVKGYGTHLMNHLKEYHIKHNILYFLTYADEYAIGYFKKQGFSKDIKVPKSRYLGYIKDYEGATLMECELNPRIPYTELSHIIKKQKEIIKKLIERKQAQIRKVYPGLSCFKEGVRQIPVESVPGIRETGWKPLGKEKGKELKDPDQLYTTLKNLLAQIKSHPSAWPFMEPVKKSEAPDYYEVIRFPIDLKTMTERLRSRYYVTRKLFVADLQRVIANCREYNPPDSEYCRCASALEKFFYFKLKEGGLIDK
#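 Titration-based screen in which CoA formation is detected via maleimide probe ThioGlo1 (50uM) turning fluorescent on thiol reaction; substrates H3(1-25) 75uM and acetyl-CoA 70uM, GCN5L2 20nM, 20 min incubation at room temperature.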
# ASM inhibitor = Inhibitors of Secretory Acid Sphingomyelinase (S-ASM): qHTS; Potency, µM (highest dose often 57.5 µM), for the others: at the top dose activity change, negative = inhibition, hits mostly inhibitors; placental ASM, HMU-PC fluorogenic substrate, 60 min; AID 504937, 2011; Sphingomyelin phosphodiesterase (Homo sapiens), P17405; 340,000 tested, 0.006% active
#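 Human placenta-derived ASM enzyme was preincubated with compound for 10 minutes at room temperature, then given fluorogenic substrate HMU-PC0 (9 uM final) for 60 minutes at 37 °C; a pH 10 stop preceded fluorescence reading at Ex 386/Em 447 nm.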
# p53 reactivator = qHTS assay for re-activators of p53 using a Luc reporter; H1299 p53-A138V BP100-luciferase reporter, luminescence, 24 h; Potency, µM (doses to about 92.2 µM), for the others: at the top dose activity change, positive = activation, usual class: activators; 320,000 tested, 0.063% active; AID 504706, 2011; also: % of control where 0% means no effect; nearly all actives have a fitted effect of over 45% in size
#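 p53-null H1299 cells stably carrying temperature-sensitive p53-A138V and a BP100-luciferase reporter were pinned with compounds (4-point, 1:5 series) and held 24 hrs at 37 deg C. Luminescence was read 10 min after detection reagent.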
# A-T KAP1 phos = qHTS Assay for Identifying a Potential Treatment of Ataxia-Telangiectasia; F2112 A-T fibroblasts, KAP-1 phosphorylation AlphaLISA; neocarzinostatin DNA damage 30 min before lysis; Potency, µM (highest dose often 57.5 µM), for inactives: at the highest dose activation, most hits filed as activators; 320,000 tested, 0.19% active; AID 485349, 2010; also: % of control where 0% means no effect; nearly all actives have a fitted effect of over 45% in size
#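 hTERT-immortalized A-T patient fibroblasts (F2112), 500 cells/well in OPTI-MEM, 1% FBS, got compounds for 60 min, then NCS for 30 min at 37C. Lysates were then assayed for phospho-KAP-1 by AlphaLISA (anti-pKAP1 donor, anti-KAP1 acceptor beads), 6 hr at 25C.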
# Tb PFK inh-1 = qHTS Assay to Find Inhibitors of T. brucei phosphofructokinase. T. brucei PFK, ADP-Glo luminescence. Potency, µM (top dose mostly 57.5 µM), without a hit: at the highest dose activity, negative = inhibition, most hits filed as inhibitors. 330,000 tested, 0.17% active. AID 485367, 2010;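 also: 0% = uninhibited 1x PFK enzyme wells and -100% = no-enzyme wells; nearly all actives have a fitted effect of over 60% in size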
#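 Activity is normalized to no-enzyme wells (full inhibition) and 1.25 nM enzyme wells (no inhibition). Reaction: 0.5 mM F6P, 0.1 mM ATP, 45 min RT, ADP-Glo luminescence; concentration-response curves fitted and classed by quality.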
# TbPFK ATP = Tb PFK orthogonal confirmatory assay using ATP depletion (Kinase-Glo Plus) as an alternative measure of Tb PFK activity: Hit Validation | Tb PFK enzyme, ATP depletion, Kinase-Glo Plus luminescence | AID 504636, 2011 | Potency, µM (top dose mostly 57.5 µM), for inactives: at the highest dose inhibition | 1,100 tested, 47% active | shares compounds with Tb PFK inh-1; calls by dose curve; also: nearly all actives have a fitted effect of over 60% in size
# Tb PFK inh-2 = Inhibitors of T. brucei phosphofructokinase: Hit Validation | 1,100 tested, 41% active | purified T. brucei PFK, ADP-Glo luminescence, 45 min | Potency, µM (highest dose often 57.5 µM), for the others: at the top dose activity change, negative = inhibition, hits mostly inhibitors | shares compounds with Tb PFK inh-1;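 also: plate controls were full PFK enzyme control for no effect and no enzyme control for full effect; nearly all actives have a fitted effect of over 60% in size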
# * hit, by the source's call; ? = inconclusive; · = no result shown; [ ] = dose if it differs, or a comment. Unless noted, calls follow the shape of the dose curve; as a rule, active = well fitted curve in the direction sought with a large enough effect; inconclusive = small, poorly fitted or top-dose-only effect, or another doubt; inactive = no such curve, though single readings can be large; an effect the other way counts as inactive or inconclusive. Potency is read from the fitted curve at half-maximal effect.
SMILES,ERG Ets-DNA blk,GCN5L2 inh,ASM inhibitor,p53 reactivator,A-T KAP1 phos,Tb PFK inh-1,TbPFK ATP,Tb PFK inh-2
Fc1ccc(C(OCCN2CCN(C/C=C/c3ccccc3)CC2)c2ccc(F)cc2)cc1,·,-17.9%,·,·,·,·,·,·
C[N+]1(C)C2CC[C@H]1CC(OC(=O)[C@@H](CO)c1ccccc1)C2 (some centres not stated),·,6.6%,·,·,·,·,·,·
O=C(Cn1cnc2ccccc2c1=O)NCCC(=O)N1CCC2(CC1)OCCO2,-0.7%,-5.4%,3.8%,-19.8%,·,-0.2%,·,·
C=C1CC2C(CC[C@]3(C)C(=O)CCC23)[C@]2(C)C=CC(=O)C=C12 (some centres not stated),·,4.7%,·,·,·,·,·,·
O=C(COc1ccc(Cl)cc1)OCC(=O)c1ccc[nH]1,-28.5%,-8.8%,0.9%,0.2%,-8.6%,?,18.2%,?
COc1cc(C2c3cc4c(cc3C(OC(C)=O)[C@H]3COC(=O)C23)OCO4)cc(OC)c1OC (some centres not stated),·,-16.8%,·,·,·,·,·,·
C/C1=C/C(=O)O[C@@H]2C[C@@H](CC[C@H](C)/C=C\CC1)O[C@@](O)(C1CSC(=O)N1)C2 (some centres not stated),·,-13.1%,·,·,·,·,·,·
C[C@H](N)Cc1ccccc1,·,-0.1%,·,·,·,·,·,·
COc1ccc(C)cc1NC(=O)c1ccc2c(SCC(=O)O)c3c(nc2c1)CCCC3,2.3%,-13.9%,2.6%,-1.8%,-6.7%,?,-29.5%,?
O=C1CC(O)(CF)CCO1 (configuration not stated),·,21.7%,·,·,·,·,·,·
CCN(CC)CCOC(=O)C(C)(c1ccccc1)c1ccccc1,·,-6.4%,·,·,·,·,·,·
CC(C)n1c(N2CCN(S(=O)(=O)c3cccc([N+](=O)[O-])c3)CC2)nc2ccccc21,11.8%,-3.1%,-2.5%,?,2.6%,2.6%,·,·
O=C(Cc1ccc(Cl)c(Cl)c1)Nc1cccnc1,3.2%,3.1%,0.3%,4.7%,9.7%,15.1µM*,3.79µM*,12µM*
CC1(C)OC(=O)C(=Cc2ccc(-c3ccc(S(N)(=O)=O)cc3)o2)C(=O)O1,-4.1%,?,-3.8%,4.5%,13.9%,?,7.2%,?
CN(C)c1ccc(C(=S)N2CCN(c3ccc([N+](=O)[O-])cc3)CC2)cc1,7.6%,?,14.8%,0.7%,13.6%,12µM*,8.49µM*,13.5µM*
COc1ccccc1NS(=O)(=O)c1cc(NC(=O)c2sccc2C)ccc1N1CCCC1,17.1%,-11.3%,-2.2%,-0.2%,-0.7%,?,12µM*,23.9µM*
CON(C)C(=O)Nc1ccc(Br)cc1,·,1.1%,·,·,·,·,·,·
Cc1cc(C(=O)OCC(=O)Nc2ccccc2F)c(C)n1C1CC1,-11.2%,-8.2%,0.7%,16.2%,4.4%,0.4%,·,·
CC(C)c1ccc(N2C(=O)NC(=O)/C(=C/C=C/c3ccco3)C2=O)cc1,16.4%,?,-2.1%,-15.6%,-7.7%,-20.1%,·,·
CC(C)(O)[C@@H]1[C@H]2OC(=O)[C@@H]1[C@]1(O)C[C@H]3O[C@]34C(=O)O[C@H]2[C@@]14C (tested in a mixture with another compound),·,-27.8%,·,·,·,·,·,·
CC(C)CN1CC[C@@]2(CCCN(C(=O)Oc3ccccc3)C2)C1,·,-5.0%,·,·,·,·,·,·
CC(C)(O)[C@H]1O[C@@H]2CC[C@]3(C)[C@@]4(C)c5[nH]c6ccccc6c5C[C@@H]4CC[C@]3(O)C2=CC1=O,·,-21.7%,·,·,·,·,·,·
O=C(COc1ccccc1[N+](=O)[O-])N/N=C/c1ccc(O)c([N+](=O)[O-])c1,2.3%,-5.6%,-6.3%,-0.6%,11.5%,?,-28.4%,?
O=C(Oc1ccc(C(=S)N2CCOCC2)cc1)c1ccc([N+](=O)[O-])cc1[N+](=O)[O-],-7.0%,-2.4%,1.0%,?,0.5%,0.6%,·,·
COc1cccc(CNc2ccc(F)c(Cl)c2)c1,-9.9%,0.8%,-3.8%,0.2%,6.2%,23.9µM*,10.7µM*,16.9µM*
SMILES,ERG Ets-DNA blk,GCN5L2 inh,ASM inhibitor,p53 reactivator,A-T KAP1 phos,Tb PFK inh-1,TbPFK ATP,Tb PFK inh-2
CN(C(=O)COc1nc2ccccc2s1)c1ccccc1,·,0.0%,·,·,·,·,·,·
CCOC(=O)c1c(/N=C/C2C(=O)NC(=S)NC2=O)sc2c1CCC2,-4.9%,0.4%,-5.3%,-5.8%,1.4%,5.0%,·,·
NS(=O)(=O)c1ccc(NC(=O)Nc2ccc(Cl)cc2)cc1,1.5%,-3.4%,-0.4%,0.7%,-2.0%,12µM*,6.01µM*,10.7µM*
CC(C)C[C@H](NC(=O)CNC(=O)[C@H](CCC(N)=O)NC(=O)[C@H](Cc1ccc(O)cc1)NC(=O)[C@@H](NC(=O)[C@H](Cc1ccc(O)cc1)NC(=O)CNC(=O)[C@@H](N)CCCN=C(N)N)C(C)C)C(=O)O,·,38.3%,·,·,·,·,·,·
O=C(Nc1ccc2c(c1)C(=O)NC2=O)c1ccccc1Cl,7.0%,-2.1%,5.5%,10.2%,0.7%,?,12µM*,13.5µM*
CC(C)C[C@H](NC(=O)[C@H](Cc1ccccc1)NC(=O)CNC(=O)[C@@H](COC(C)(C)C)NC(=O)[C@@H](N)Cc1ccc(O)cc1)C(=O)N[C@H](C(=O)O)[C@@H](C)OC(C)(C)C,·,-8.1%,·,·,·,·,·,·
O=C(CN1CCCCC1)c1ccc2c(c1)OCO2,-5.8%,0.6%,-3.3%,3.8%,-6.8%,1.3%,·,·
O=C1C2CC=C(Cl)CC2C(=O)N1CCCCCCN1C(=O)C2CC=C(Cl)CC2C1=O (configuration not stated),·,-20.3%,-5.2%,-1.1%,-1.0%,?,?,?
CCOC(=O)c1c(-c2ccc(OC)cc2)csc1/N=C/C1C(=O)CCCC1=O,17.0%,-7.7%,-9.0%,-9.1%,6.6%,?,1.2%,-1.0%
COc1cc(-c2nnc(SCc3cc(=O)oc4cc(O)c(O)cc34)o2)cc(OC)c1OC,-9.0%,?,-20.8%,?,-11.3%,?,1.69µM*,1.51µM*
O=C(OCc1ccc(Cl)c(Cl)c1)c1ccc[nH]1,-8.6%,-7.7%,-6.4%,?,0.3%,?,23.9µM*,21.3µM*
COC(=O)C(O)(c1ccc(NC(=O)c2ccccc2)cc1)C(F)(F)F (configuration not stated),16.3%,-5.5%,3.7%,9.4%,12.2%,12.1%,·,·
CC(C)(C)C(O)C(Oc1ccc(-c2ccccc2)cc1)n1cncn1 (configuration not stated),·,23.9%,·,·,·,·,·,·
